Records with an inconclusive call do not appear. Activity calls are given as the source filed them. Unless noted, calls come from the whole dose curve; as a rule, active = well fitted curve in the direction sought with a large enough effect in the repeat runs; inconclusive = weak or mixed curves; inactive = no such curve, though single readings can be large; an effect the other way counts as inactive or inconclusive.
Experiments:
[1] = qHTS assay for small molecules that induce genotoxicity in human embryonic kidney cells expressing luciferase-tagged ATAD5 - cell viability (AID 651634; calls by dose curve; note: nearly all actives have a fitted effect of over 25% in size)
Method in brief: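 15.5 hr compound or vehicle exposure of HEK293T cells expressing luciferase-tagged ATAD5 at 37C; live-cell protease activity is read by fluorescence after 30 min of CellTiter-Fluor.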

[2] = qHTS assay for small molecule disruptors of the mitochondrial membrane potential - cell viability (AID 720634; calls by dose curve;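 note: human HepG2 liver cancer cells; series mostly up to about 83 µM; nearly all actives have a fitted effect of over 20% in size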)
Method in brief: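 In this qHTS format, HepG2 cells plated overnight were pinned with compound, incubated 1 hr, and assayed for ATP luminescence with CellTiter-Glo after m-MPI dye addition.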

[3] = qHTS assay for small molecule disruptors of the mitochondrial membrane potential (AID 720635)
Method in brief: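 Mitochondrial membrane potential tracked with Mito-MPS dye, red aggregates (ex 540/em 590 nm) against green monomers (ex 490/em 535 nm). Compound treatment 1 hr at 37C, dye 30 min in HepG2.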

[4] = qHTS assay to test for compound auto fluorescence at 590 nm (red) in HepG2 cells (AID 720674)
Method in brief: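 Red autofluorescence (Ex/Em 540/590 nm, Rose Bengal sodium equivalents) was measured in HepG2 cells, 2,000 per well in MEM plus 10% FBS, plated overnight at 37 C. Readings were taken 1 hr after adding 23 nL compound or DMSO, at 37 C and 5% CO2.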

[5] = qHTS assay to test for compound auto fluorescence at 535 nm (green) in HepG2 cells (AID 720675)
[6] = qHTS assay to test for compound auto fluorescence at 460 nm (blue) in HEK293 cells (AID 720678)
Method in brief: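 Intrinsic compound fluorescence is recorded in live HEK293 cultures after overnight incubation at 37C, 5% CO2, using excitation 405 nm and emission 460 nm. Values are referenced to triamterene.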

[7] = qHTS assay to test for compound auto fluorescence at 590 nm (red) in HEK293 cells (AID 720679)
Method in brief: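 Red autofluorescence, HEK293 cells: 2,000 cells/well; attach 4-5 hr 37C; add 23 nL cpd or DMSO; incubate o/n 37C 5% CO2; read Ex540/Em590; Rose Bengal sodium reference.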

[8] = qHTS assay to test for compound auto fluorescence at 535 nm (green) in HEK293 cells (AID 720680)
[9] = qHTS assay to test for compound auto fluorescence at 460 nm (blue) in HEK293 cell free culture (AID 720681)
Method in brief: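 Blue fluorescence (Ex 405/Em 460 nm, triamterene-equivalent) was read immediately after pin transfer of compound or DMSO into medium (DMEM, 10% FBS) without cells.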

[10] = qHTS assay to test for compound auto fluorescence at 590 nm (red) in HEK293 cell free culture (AID 720683)
Method in brief: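 Red-channel autofluorescence of compounds in culture medium (DMEM, 10% FBS), no cells, measured at 540/590 nm. Rose Bengal sodium is the reference fluorophore for equivalence.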

[11] = qHTS assay to test for compound auto fluorescence at 590 nm (red) in HepG2 cell free culture (AID 720684)
Method in brief: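 Cell-free; medium MEM + 10% FBS; compound or DMSO added by pintool; read Ex 540/Em 590 nm; Rose Bengal sodium as red reference fluorophore.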

[12] = qHTS assay to test for compound auto fluorescence at 460 nm (blue) in HepG2 cell free culture (AID 720685)
Method in brief: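 Cell-free plates of MEM plus 10% FBS received 23 nL compound or DMSO vehicle; blue-channel (405/460 nm) intensity scored against triamterene as reference fluorophore.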

[13] = qHTS assay to test for compound auto fluorescence at 535 nm (green) in HepG2 cell free culture (AID 720686)
[14] = qHTS assay to test for compound auto fluorescence at 460 nm (blue) in HepG2 cells (AID 720687)
Method in brief: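 Blue-channel autofluorescence (Ex/Em 405/460 nm, triamterene-equivalent) was measured after 1 hr compound exposure at 37 C, 5% CO2. Cells were HepG2, plated overnight at 37 C in MEM plus 10% FBS.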

[15] = qHTS assay for small molecule agonists of the p53 signaling pathway - cell viability (AID 651633; calls by dose curve;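 note: p53RE-bla HCT reporter cells with a stable beta-lactamase p53 reporter; series mostly up to about 83 µM; nearly all actives have a fitted effect of over 30% in size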)
Method in brief: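 Viability counter-read: CellTiter-Glo luminescence (30 min, room temperature) in the same p53RE-bla plates. These plates had been exposed to compounds for 16 h at 37 C.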

[16] = qHTS assay to test for compound auto fluorescence at 535 nm (green) in HEK293 cell free culture (AID 720682)
Method in brief: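 Read-out: 485/535 nm fluorescence intensity, calibrated against fluorescein. Medium only (DMEM + 10% FBS, no cells); test compound or DMSO vehicle added by pintool before plate reading.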

[17] = target: Glucocorticoid receptor (Homo sapiens) (UniProt P04150); assay: qHTS assay to identify small molecule agonists of the glucocorticoid receptor (GR) signaling pathway (AID 720691; active = well fitted activation curve with a large enough effect in the signal ratio in the repeat runs, not every such curve was filed as active; the % refers to the signal ratio)
Chain of Glucocorticoid receptor (Homo sapiens) (P04150 whole entry, looked up): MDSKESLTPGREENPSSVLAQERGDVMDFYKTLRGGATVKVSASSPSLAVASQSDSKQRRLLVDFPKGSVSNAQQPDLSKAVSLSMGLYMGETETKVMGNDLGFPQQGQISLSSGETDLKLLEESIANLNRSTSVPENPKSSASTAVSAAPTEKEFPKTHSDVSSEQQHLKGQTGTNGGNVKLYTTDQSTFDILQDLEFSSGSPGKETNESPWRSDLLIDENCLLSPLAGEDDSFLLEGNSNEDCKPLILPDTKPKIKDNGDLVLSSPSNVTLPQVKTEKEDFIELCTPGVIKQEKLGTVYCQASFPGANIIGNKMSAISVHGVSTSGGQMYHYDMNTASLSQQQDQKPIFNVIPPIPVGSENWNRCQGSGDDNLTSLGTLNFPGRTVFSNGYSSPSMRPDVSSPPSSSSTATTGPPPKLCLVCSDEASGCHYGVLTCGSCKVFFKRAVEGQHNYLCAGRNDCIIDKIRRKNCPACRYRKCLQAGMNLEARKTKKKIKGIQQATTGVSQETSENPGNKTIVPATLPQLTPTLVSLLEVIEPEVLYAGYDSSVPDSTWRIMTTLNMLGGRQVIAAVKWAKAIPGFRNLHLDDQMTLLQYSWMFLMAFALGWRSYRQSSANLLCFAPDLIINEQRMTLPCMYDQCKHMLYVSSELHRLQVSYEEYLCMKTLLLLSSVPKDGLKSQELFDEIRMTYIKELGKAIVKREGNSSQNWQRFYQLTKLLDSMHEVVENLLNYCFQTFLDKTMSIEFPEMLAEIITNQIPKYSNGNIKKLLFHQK
Method in brief: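 Measures GR pathway activation through a GRE-beta-lactamase reporter stably integrated in HeLa cells, with 18 h compound treatment at 37 C and fluorescence detection using a FRET substrate.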

[18] = target: Glucocorticoid receptor (Homo sapiens) (UniProt P04150); assay: qHTS assay to identify small molecule antagonists of the glucocorticoid receptor (GR) signaling pathway (AID 720692; active = well fitted inhibition curve with a large enough effect in the signal ratio in the repeat runs, not every such curve was filed as active; the % refers to the signal ratio)
Method in brief: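 Tox21 10K library screened in concentration-response for blockade of dexamethasone (5 nM final)-induced GRE-bla reporter activity in HeLa cells; 18 h treatment, fluorescence read.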

[19] = qHTS assay for small molecules that induce genotoxicity in human embryonic kidney cells expressing luciferase-tagged ATAD5 (AID 651632); note: nearly all actives have a fitted effect of over 15% in size
Method in brief: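 Concentration-response screen for ATAD5 upregulation in HEK293T luciferase reporter cells; 16 hr treatment at 37C, then luminescence after 30 min with Amplite at room temperature.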
% is set by controls: 0 for no effect and ±100 for the full control effect.

CNC1CCCN(c2c(F)cc3c(=O)c(C(=O)O)cn(C4CC4)c3c2OC)C1 (stereo not drawn)
inactive: Potency [1] | outcome [2] | Potency [3] | outcome [4] | outcome [5] | Potency [6] | outcome [7] | outcome [8] | Potency [9] | outcome [10] | outcome [11] | Potency [12] | outcome [13] | Potency [14]

O=C(CCS)OCC(COC(=O)CCS)(COC(=O)CCS)COC(=O)CCS
inactive: Potency [15] | Potency [1] | outcome [2] | outcome [4] | outcome [5] | Potency [6] | outcome [7] | outcome [8] | Potency [9] | outcome [16] | outcome [10] | outcome [11] | Potency [12] | outcome [13] | Potency [14] | Potency [17] | Potency [18]

CC1=CC[C@@H]2C[C@H]1C2(C)C
inactive: activation [19] -0.905% [at 17.9 µM] | activity change, negative = cytotoxicity [15] 5.84% [at 17.9 µM] | activity, negative = cytotoxicity [1] -7.96% [at 17.9 µM] | fluorescence, relative to Rose Bengal [4] -0.0358% [at 18.6 µM] | fluorescence, % of fluorescein control [5] 0.0991% [at 18.6 µM] | fluorescence, % of triamterene [6] -0.0033% [at 18.6 µM] | fluorescence, % of fluorescent control [7] -0.712% [at 18.6 µM] | fluorescence, % of fluorescein [8] -0.149% [at 18.6 µM] | fluorescence, % of fluorescent control [9] 0.0118% [at 18.6 µM] | activity change [16] -0.0302% [at 18.6 µM] | fluorescence, % of fluorescent control [10] 0.0507% [at 18.6 µM] | fluorescence, % of Rose Bengal [11] 0.0249% [at 18.6 µM] | fluorescence, % of fluorescent control [12] 0.0508% [at 18.6 µM] | fluorescence, % of fluorescein control [13] 0.0311% [at 18.6 µM] | fluorescence, % of fluorescent control [14] -0.0004% [at 18.6 µM]

Cc1ccccc1S(N)(=O)=O
inactive: Potency [15] | Potency [1] | outcome [2] | outcome [4] | outcome [5] | Potency [6] | outcome [7] | outcome [8] | Potency [9] | outcome [16] | outcome [10] | outcome [11] | Potency [12] | outcome [13] | Potency [14] | Potency [17] | Potency [18]

Reference: PubChem BioAssay (Tox21)
